# Laboratory results from PubChem BioAssay AID602393 (Broad Institute, 2012).
# Screen size: about 350,000 compounds; about 7,000 (2%) were called active. Shown is part of a subset that was picked to be rich in actives. Values without a mark were called inactive. Cut-off read from the data, not from the text of the source: active = activation above about 40%; inconclusive = no clear call, values can overlap the other calls; inactive = below that.
# Assay: raisers of Bmi1 knock-in reporter signal – mouse ES cells, Bmi1 luciferase knock-in, single point, esBAF inhibitor project, primary screen (AID 602393);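 note: 0% = median of the plate's neutral control wells and 100% = double that signal; a rise in the Bmi1 reporter signal indicates esBAF inhibition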
# Conditions: 24 h, at 12.5 µM, stronger effect = higher value, 100% = twice the neutral-well signal
row,SMILES,reporter increase
1,Cc1ccc(NC(=O)NC2CCCCC2)cc1S(=O)(=O)N1CCOCC1,-1.63%
2,Cc1ccc(C)c(NC2=NCC(=O)N2c2ccc3c(c2)OCCO3)c1,47.5% (active)
3,CCCNC(=O)N(C)C[C@H]1Oc2ncc(-c3ccc(F)cc3)cc2C(=O)N([C@H](C)CO)C[C@H]1C,1.97%
4,C[n+]1cc(-c2ccccc2)oc1-c1ccccc1,51.8% (active)
5,C[C@@H]1CN([C@H](C)CO)C(=O)c2cccc(NS(=O)(=O)c3ccc(F)cc3)c2O[C@@H]1CN(C)S(=O)(=O)c1ccc(Cl)cc1,0.559%
6,COc1ccc(/C(N)=N/OC(=O)CCCc2ccccc2)cc1,22.2%
7,C[C@H](CO)N1C[C@H](C)[C@@H](CN(C)Cc2cccc3c2OCCCO3)OCc2cn(nn2)CCCC1=O,-0.925%
8,CCOC(=O)c1c(C)[nH]c(C(=O)OCC(=O)c2ccc(OC)cc2OC)c1C,6.18%
9,Cn1nc(-c2ccccc2)c2cc([N+](=O)[O-])ccc21,-3.5%
10,COCC(=O)N1C[C@@H](C)[C@H](OC)CN(C)C(=O)c2ccc(NC(=O)c3ccc(F)cc3)cc2OC[C@H]1C,-1.39%
11,Cc1ccc(NC(=O)CN2CCc3ccccc3C2)cc1C,8.63%
12,COc1ccccc1-c1cc(C(=O)N2CCCCC2)no1,52.4% (active)
13,CCOC(=O)c1[nH]c2c(c1C)C(=O)CC(c1ccc(N(C)C)cc1)C2 (stereo unspecified),51.2% (active)
14,COCCNC(=O)C[C@H]1CC[C@H]2[C@H](COc3ccc(NC(=O)C4CCOCC4)cc3C(=O)N2C)O1,2.05%
15,C[C@@H]1CN([C@H](C)CO)S(=O)(=O)c2ccc(C#C[C@@H](C)O)cc2O[C@H]1CN(C)CC1CC1,2.12%
16,COc1ccc(CNC(=O)[C@H](Cc2c[nH]c3ccccc23)NC(C)=O)cc1OC,3.18%
17,O=C(CC(O)(C(F)(F)F)C(F)(F)F)Nc1ccc(Cl)c(Cl)c1,-47.8%
18,COc1ccccc1N1CCN(C(=O)CSc2nnc(-c3ccoc3C)o2)CC1,-3.09%
19,CCC(=O)Nc1ccc2c(c1)C(=O)N(C)[C@@H]1CC[C@@H](CC(=O)N[C@@H](C)c3ccccc3)O[C@@H]1CO2,-1.27%
20,COC(=O)C[C@@H]1CC[C@H]2[C@H](COc3ccc(NC(=O)c4cccs4)cc3C(=O)N2C)O1,2.44%
21,Cc1cc(/C=C2/SC(=O)N(CC(=O)N3CCCC3)C2=O)c(C)n1C,0.583%
22,Cc1ccc(OCc2cc(C(=O)N(C)CCn3ccnc3C)no2)cc1C,11.8%
23,CCN(CC(=O)NCCc1ccccc1)S(=O)(=O)c1ccc(C)cc1,-2.78%
24,COc1ccc(NC(=O)Nc2ccc3c(c2)C(=O)N([C@H](C)CO)C[C@H](C)[C@@H](CN(C)C(=O)Nc2ccc(OC)cc2)OCCCC[C@H](C)O3)cc1,3.33%
25,CCOC(=O)c1c(C)nc2c(c1C)c(=O)oc1ccccc12,43.1% (active)
26,COc1cccc(/C(C)=N/Nc2ncc(Cl)cc2Cl)c1,54% (active)

row,SMILES,reporter increase
1,O=C(NCCc1cccc(F)c1)C1CCCN(c2nc3ccccc3s2)C1 (stereo unspecified),3.83%
2,CC(C)NC(=O)N(C)C[C@H]1Oc2c(NC(=O)c3ccncc3)cccc2C(=O)N([C@@H](C)CO)C[C@H]1C,1.56%
3,CCOC(=O)C1(Cc2ccccc2C)CCCN(S(C)(=O)=O)C1 (stereo unspecified),-5.66%
4,CCOC(=O)c1c(C)oc(C)c(C(=O)OCC)c1=O,-9.85%
5,CCCn1c(C)cc(/C=C(\C#N)C(=O)OCC(=O)N(C)c2c(N)n(Cc3ccccc3)c(=O)[nH]c2=O)c1C,9.72%
6,COc1ccc2oc(N)c(C=O)c(=O)c2c1,-2.61%
7,O=C(CN1CCCSc2ccccc21)N1CCN(S(=O)(=O)c2cccc(F)c2)CC1,2.16%
8,CC(C)Cc1nnc(NC(=O)CCNC(=O)c2ccccc2Cl)s1,-1.82%
9,Cc1nc(-c2ccccc2)sc1-c1nc(-c2ccccc2)ncc1S(=O)(=O)c1ccccc1,-0.228%
10,CCOC(=O)c1cc2n(c1C)-c1ccccc1C2=O,47.8% (active)
11,O=C(Cc1cccs1)N1CCCC(c2nc(-c3ccc(S(=O)(=O)N4CCCC4)cc3)no2)C1 (stereo unspecified),-3.86%
12,O=C(CSC1=NCCS1)Nc1nc(-c2ccccc2)cs1,5.05%
13,O=C(NCc1ccccn1)c1cc(-c2ccccc2Cl)on1,54.4% (active)
14,COc1ccc(NC(=O)N(C)C[C@@H]2Oc3ccc(NC(=O)CCN4CCOCC4)cc3C(=O)N([C@@H](C)CO)C[C@H]2C)cc1,2.67%
15,COc1ccc(NC(=O)N(C)C[C@H]2OCCCC[C@H](C)Oc3ccc(NS(C)(=O)=O)cc3C(=O)N([C@H](C)CO)C[C@@H]2C)cc1,3.29%
16,CN(c1cccc(NC(=O)c2ccc(CN3CCc4ccccc4C3)cc2)c1)S(C)(=O)=O,-0.323%
17,CNC[C@H]1OCCCC[C@H](C)Oc2ccc(NS(C)(=O)=O)cc2C(=O)N([C@@H](C)CO)C[C@H]1C,3.58%
18,CO[C@@H]1CC[C@H]2CCOc3c(C#N)cccc3C(=O)N(C)C[C@@H](OC)[C@H](C)C(=O)N(C)C[C@@H]1O2,-3.58%
19,O=C(CN1CCOCC1)N[C@@H]1CC[C@@H](CCNC(=O)C2CCCCC2)O[C@@H]1CO,0.276%
20,CO[C@@H]1CN(C)C(=O)c2ccc(NS(=O)(=O)c3ccc(C)cc3)cc2OC[C@@H](C)N(Cc2nccs2)C[C@H]1C,-3.84%
21,C[C@H](CO)N1C[C@H](C)[C@@H](CN(C)C)OCCCC[C@H](C)Oc2ccc(NC(=O)C3CCCCC3)cc2C1=O,-0.46%
22,Cc1cccc(CSc2ccc(-c3cccs3)nn2)c1,50.5% (active)
23,N#CCSc1nc(-c2ccccc2)nc2ccc(F)cc12,-3.61%
24,CSc1ccccc1NC(=O)c1cnc2sc(C)cn2c1=O,68.8% (active)
25,COc1ccc(-c2csc(Nc3ccc(O)cc3)n2)cc1,78.7% (active)
